{
  "source": "PubChem BioAssay AID540259",
  "about": "(Broad Institute, 2011)",
  "note": "Entries with a potency or affinity are not part of this list. Active and inactive are the calls of the source.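 The calls were made as follows: active = cell killing, meaning signal decrease, with fitted half-maximal dose at or below ten times the top valid tested dose; inconclusive = poor fit, or flat curve with 30 to 70% signal loss; inactive = the rest.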",
  "data": [
    {"experiment": "HeLa cell cytotoxicity, dose response, cytotoxicity control for MITF activator project, CellTiter-Glo luminescence, cherry-pick samples (AID 540259)", "details": "HeLa viability, CellTiter-Glo ATP luminescence, 24 h; series mostly up to 35 µM", "values": [
      {"smiles": "Cc1cc(Cl)ccc1OCc1cn2cccnc2n1", "outcome": "inactive"},
      {"smiles": "C=CCNC(=O)c1ccc2nc(Cc3ccc(OC)cc3)oc2c1", "outcome": "inactive"},
      {"smiles": "COc1ccc(/C=C2\\CCn3c2nc2ccccc2c3=O)cc1OC", "outcome": "inactive"},
      {"smiles": "C=CCNc1nc(-c2ccc(Cl)cc2)cs1", "outcome": "inactive"},
      {"smiles": "CC(C)c1ccc(CNc2ncc(Br)cn2)cc1", "outcome": "inactive"},
      {"smiles": "COc1ccc(-c2nnc(SCc3ccccc3)n2N)cc1", "outcome": "inactive"},
      {"smiles": "CN(C)c1ccc(CSc2ccccc2)cc1", "outcome": "inactive"},
      {"smiles": "COC(=O)c1cc(-c2ccc(OC)cc2)n[nH]1", "outcome": "inactive"},
      {"smiles": "Cc1ccc(-c2csc(NC(=O)c3ccc(Br)cc3)c2C(=O)O)cc1", "outcome": "inactive"},
      {"smiles": "Cc1ccc(-n2nnc3ccccc3c2=O)cc1C", "outcome": "inactive"},
      {"smiles": "Cc1ccc(NC(=O)N2CCc3ccccc3C2)cc1C", "outcome": "inactive"},
      {"smiles": "CN1C(=O)C2C=CC1C1C(=O)N(c3ccccc3)C(=O)C21", "note": "(configuration not stated)", "outcome": "inactive"},
      {"smiles": "Cc1ccc(CONC(=O)c2ccc(C)cc2)cc1", "outcome": "inactive"},
      {"smiles": "C=CCc1c(C)nc(-c2ccccc2)nc1N/N=C/c1ccncc1", "outcome": "inactive"},
      {"smiles": "FC(F)(F)c1ccnc(Oc2ccc(C3=NCCS3)cc2)c1", "outcome": "inactive"},
      {"smiles": "COc1ccc(NC(=O)C2Cc3ccccc3O/C2=N\\O)cc1", "note": "(configuration not stated)", "outcome": "inactive"},
      {"smiles": "CC(=O)c1cnc2c(-c3cccc(Br)c3)cnn2c1C", "outcome": "inactive"},
      {"smiles": "COc1ccc2cc(C(=O)NCCc3ccccc3)[nH]c2c1", "outcome": "inactive"},
      {"smiles": "COc1ccc(NC(=O)n2ncc3cc(Cl)ccc32)cc1OC", "outcome": "inactive"},
      {"smiles": "c1ccc(-c2noc(CCC3CCCC3)n2)cc1", "outcome": "inactive"},
      {"smiles": "O=C(N/N=C/c1ccc(OC(=O)c2ccccc2Cl)cc1)c1ccccn1", "outcome": "inactive"},
      {"smiles": "Cc1nc2ccccc2nc(=O)c1NNc1ccccc1", "outcome": "inactive"}
    ]}
  ]
}
